# Assay results as given in the OligoGym collection.
# Target: KIAA1217
# Assay: pooled miR-30 sensor sort-seq; sequence = guide strand
# Details: shRNA
# Note: reference of the scale not given here.
row,Sequence,sensor-assay potency score (higher = more potent)
1,TAGTGATCCAGATTTTGCCTTT,-0.121
2,TTCTCGATAGACACTGCCCTGT,-0.436
3,TATTTTGTAGCTCTGGTCTGTG,0.157

# Target: KIAA1279
# Assay: as above
# Details: shRNA
row,Sequence,sensor-assay potency score (higher = more potent)
1,TTCTTTGATGATAAAGCTCTGG,-0.681
2,TAGTACTTCAGTGCTGACTTAT,-0.671
3,TTTTTGATCTCTCTTGTTCAGT,-0.606
4,TATACTGATTATATAGTGCTTC,0.382
5,TTCAATATTGCACATTTCCTTT,-0.873
6,TTGAGCTAGGTAATATAGGTTA,-0.261
7,TAGCTTATTGATGTAAAACTGT,-0.47
8,TAGGTTATGAGTATAAACCTTT,-0.128
9,TTAATAGGAAACAAGCATCTAA,0.679
10,TAAAGCTCTAAGTTCAGACTGT,0.562
11,TAGCTCAACTTCTATTTCCTGG,0.213

# Target: KIAA2018
# Assay: as above
# Details: shRNA
row,Sequence,sensor-assay potency score (higher = more potent)
1,TCTGCTTCCAACATCCTGCTGT,0.86
2,TTTGTGTTGAGTTAGACGCTGA,0.486
3,TTTCTGTACAGAAACATTGGGG,-0.202
4,TAAACTTCCACTGTTTACCTTC,0.292
5,TTGAGCTGGAACATGCTGCTGC,0.733
6,TTGACTAATTCGAAAAGCCTGG,-0.327
7,TAGATTATAAGTACTAGCTAGT,0.0786
8,TTGTTGTAGATGACAAACCAGG,-1.34
9,TATCTGATGAATCTTGCTCAAC,-1.15
10,TTGCTGGTCACATCTTCTCTTG,-1.17
11,TAGATTTCGATACAGACTCAGG,-1.04
12,TTTCTGCATCTGAACTTCCTGT,-0.663

# Target: KIF21A
# Assay: as above
# Details: shRNA
row,Sequence,sensor-assay potency score (higher = more potent)
1,TTGCTGACTAGCTCTGTCCTGA,0.278
2,TTGATTTGCTGACTAGCTCTGT,0.32
3,TTTTATATAACTATGAATCATA,-0.753
4,TATACATTGAATGTAGATCTGC,-0.0184
5,TTTCATTTCCATCACATCCTGC,0.0152
6,TTGAATGTAGATCTGCTCTTGC,0.95
7,TTGAGCTGCTTGAAGTCTCTGC,0.624
8,TTCTAGTTCATCAATCAGCTTT,-0.0186
9,TTCAACTGAGCAATCTCTCTGT,0.68
10,TAGTAGTCTTGTTAGCTTGGAA,-0.0525
11,TTGCAGAACAAGCATCTCCAAG,-1.19
12,TTGTTTGAGTCGACCTTCCAGT,-0.666
